What was measured:
Type in all cases: functional
[1] = target: Solute carrier family 2, facilitated glucose transporter member 1 (Homo sapiens) (UniProt P11166); test: ST_JUDE_LEISH: Cytotoxicity at 2uM final concentration against transgenic Leishmania Mexicana promastigotes LmGLUT1 that are glucose transport deficient and complemented with the human glucose transporter GLUT1. Activity is measured by DNA content using SYBR green in vitro
[2] = target: Hexose transporter 1 (Plasmodium falciparum) (UniProt O97467); test: ST_JUDE_LEISH: Cytotoxicity at 2uM final concentration against transgenic Leishmania Mexicana promastigotes LmPfHT that are glucose transport deficient and complemented with the Plasmodium falciparum hexose transporter. Activity is measured by DNA content using SYBR green in vitro
[3] = target: Glucose transporter (Leishmania mexicana) (UniProt O61059); test: ST_JUDE_LEISH: Cytotoxicity at 2uM final concentration against transgenic Leishmania Mexicana promastigotes LmGT2 that are glucose transport deficient and complemented with the L. Mexicana glucose transporter 2. Activity is measured by DNA content using SYBR green in vitro

Chain of Solute carrier family 2, facilitated glucose transporter member 1 (Homo sapiens) (P11166 whole entry): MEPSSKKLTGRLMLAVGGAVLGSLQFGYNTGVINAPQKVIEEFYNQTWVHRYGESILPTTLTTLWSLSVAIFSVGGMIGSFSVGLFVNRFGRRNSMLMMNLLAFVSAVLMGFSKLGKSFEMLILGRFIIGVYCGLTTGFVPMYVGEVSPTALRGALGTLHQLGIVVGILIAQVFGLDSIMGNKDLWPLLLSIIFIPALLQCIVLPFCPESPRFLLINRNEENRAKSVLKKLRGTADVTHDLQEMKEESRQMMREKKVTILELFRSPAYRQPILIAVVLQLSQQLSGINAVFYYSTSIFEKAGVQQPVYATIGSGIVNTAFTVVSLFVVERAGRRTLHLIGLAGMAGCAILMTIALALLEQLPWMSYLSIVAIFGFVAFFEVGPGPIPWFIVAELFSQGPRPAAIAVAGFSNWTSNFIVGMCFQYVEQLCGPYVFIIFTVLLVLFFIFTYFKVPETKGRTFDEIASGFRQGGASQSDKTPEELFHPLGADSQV

SMILES	inhibition [1] [%]	inhibition [2] [%]	inhibition [3] [%]
Cc1cccc2nc(-c3cccc(-c4ccc(C(=O)NCCc5ccc(O)c(=O)[nH]5)cc4)c3)[nH]c12	2.16	1.89	2.33
O=C1CCCC1Sc1nc2ccccc2c(=O)n1-c1ccc(Cl)c(Cl)c1 (centres undefined)	2.33	1.97	-1.42
N#Cc1ccc(C(=O)Nc2ccc(-c3cccc(CN4CCCC4)c3)cc2)cc1	4.22	1.49	-0.82
COC(=O)c1c(C#N)c(OC)cc(O)c1CSC[C@H](Nc1nc(-c2ccc([N+](=O)[O-])cc2)cs1)C(=O)NCCN1CCCCC1	-1.73	0.29	-0.42
COc1cccc2cc(C(=O)N[C@@H](CC(C)C)C(=O)NC3CC[C@@H](C)N(C(=O)Nc4ccncc4)CC3=O)oc12 (some centres undefined)	9.49	4.38	3.24
O=C(NCCCCN1CCN(CC=Cc2ccccc2)CC1)c1ccc(NC(=O)c2cc(Cl)cc(Cl)c2)cc1	-0.99	-0.05	-0.79
CN1CCN(Cc2ccc(-c3ccc4c(Nc5ccc(F)cc5Cl)ccnc4c3)o2)CC1	0.53	0.83	1.39
COc1ccc(CC(=O)NC2CCN(c3ccnc4cc(Cl)ccc34)C2)cc1 (centres undefined)	-0.54	-0.22	-0.25
COc1ccc(CN(C)CCCc2ccc(NC(=O)c3cc4ccccc4[nH]3)cc2)cc1OC	3.27	1.65	0.23
Cn1ccnc1-c1nc2ccccn2c1NCC(=O)Nc1ccccc1N1CCCCC1	-1.68	-2.15	0.02
CN(C)c1ccc(CN2CCC(CNC(=O)c3cc(-c4ccccc4Cl)cs3)C2)cc1 (centres undefined)	0.57	-3.68	0.7
O=C(Nc1cccc(C(F)(F)F)c1)c1ccc(S(=O)(=O)NC2CCN(CC3CCCCC3)CC2)cc1	1.83	1.62	5.57
Cc1noc(C)c1-c1ccc2c(Nc3ccccc3C(C)(C)C)c(C(=O)NC3CCCC3)cnc2c1	2.07	1.46	-0.58

From ChEMBL document CHEMBL3433997, “St. Jude Leishmania screening dataset” (2016)
